Screens (PubChem BioAssay)
The entries come from a sample that favours hits as a whole.
MBNL1-CUG inh = MBNL1-poly(CUG) RNA binding inhibition. Q9NR56. TR-FRET MBNL1-His/biotin-(CUG)12 binding, 665/545 ratio. Potency, µM (highest dose often 57.5 µM), for the others: top-dose activity change, negative = inhibition, hits mostly inhibitors. 280,000 tested, 0.036% active. AID 2675; active = well fitted inhibition curve with a large enough effect in the signal ratio, with a control signal flat, not every such curve was filed as active; inconclusive = small, poorly fitted or top-dose-only effect, or effect the other way, or a change in a side signal; inactive = no such curve, though single readings can be large or run the other way; the % refers to the signal ratio; note: potency is the fitted concentration of half-maximal effect; % is set by controls: 0 for no effect and ±100 for the full control effect
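Compounds (final 92 nM to 58 uM) are added to His-tagged MBNL1 and biotin-(CUG)12, then terbium anti-His antibody and streptavidin-XL665 (5 nM final). After 60 min at room temperature, the 665/545 nm ratio is read.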
ClpP mod = qHTS Assay for Activators of ClpP | purified B. subtilis ClpP, FRET peptide cleavage, 20 min | 340,000 tested, 1.9% active | ATP-dependent Clp protease proteolytic subunit (Bacillus subtilis (strain 168)), P80244 | Potency, µM (doses to about 57.5 µM), for the others: at the highest dose activity change, negative = active | AID 651965, 2013; active = well fitted falling curve with a large enough effect; inconclusive = small, poorly fitted or top-dose-only effect; inactive = no such curve, though single readings can be large or run the other way; note: potency is the fitted concentration of half-maximal effect; the source files actives as falling curves though it sought activators and does not explain the sign; nearly all actives have a fitted effect of over 65% in size
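ClpP 10 microg/mL final, pH 8 Tris/KCl buffer with BSA, glycerol, Tween-20; compound pinned in; FRET-FV substrate; RT 20 min; Ex320/Em430; ΔFRET vs ADEP 5.8 microM, DMSO, no enzyme.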
Rango dissoc inh = inhibitors of RanGTP-induced Rango-importin beta complex dissociation. O95149+P62826. Biochemical FRET Rango-importin beta, RanGTP-induced dissociation. Potency, µM (top dose mostly 46.1 µM), inactives show top-dose activity change, negative = inhibition. 340,000 tested, 0.071% active. AID 540253; note: potency is the fitted concentration of half-maximal effect; % of control where 0% means no effect; nearly all actives have a fitted effect of over 45% in size
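Compounds preincubate 5 min with complex of recombinant Rango and importin beta in PBS with 1 mM DTT. Ran (0.6 uM) loaded with 2 mM GTP plus 0.2 uM RCC1 starts dissociation; FRET is recorded 45 min later.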
Rango-impB inh = prevents formation of the Rango-importin beta complex. Q14974. Rango CFP/YFP FRET sensor + importin beta, 45 min. Potency, µM (highest dose often 92.2 µM), without a hit: top-dose inhibition of complex formation. 340,000 tested, 0.031% active;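 note: potency is the fitted concentration of half-maximal effect; 0% = DMSO wells and 100% = buffer wells lacking importin beta; nearly all actives have a fitted effect of over 15% in size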
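Inhibition scored from the CFP 486 nm/YFP 530 nm FRET ratio 45 min after adding 0.125 microM importin beta to 50 nM Rango biosensor preincubated 5 min with compound (room temperature, PBS with DTT, Tween-20, BSA). No-importin wells as positive control.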
CBFb RUNX1 block = CBF-beta/RUNX1 interaction disruption; Potency, µM (top dose mostly 59.8 µM), for inactives: at the top dose activity, negative = inhibition, actives largely listed as inhibitors; 230,000 tested, under 10 active; AlphaScreen CBFb-His/RUNX1-biotin binding, biochemical; active = well fitted curve in the direction sought with a large enough effect; inconclusive = small, poorly fitted or top-dose-only effect, or effect the other way, or another doubt; inactive = no such curve, though single readings can be large or run the other way; note: % of control where 0% means no effect
Target sequence (Q01196 whole entry, looked up): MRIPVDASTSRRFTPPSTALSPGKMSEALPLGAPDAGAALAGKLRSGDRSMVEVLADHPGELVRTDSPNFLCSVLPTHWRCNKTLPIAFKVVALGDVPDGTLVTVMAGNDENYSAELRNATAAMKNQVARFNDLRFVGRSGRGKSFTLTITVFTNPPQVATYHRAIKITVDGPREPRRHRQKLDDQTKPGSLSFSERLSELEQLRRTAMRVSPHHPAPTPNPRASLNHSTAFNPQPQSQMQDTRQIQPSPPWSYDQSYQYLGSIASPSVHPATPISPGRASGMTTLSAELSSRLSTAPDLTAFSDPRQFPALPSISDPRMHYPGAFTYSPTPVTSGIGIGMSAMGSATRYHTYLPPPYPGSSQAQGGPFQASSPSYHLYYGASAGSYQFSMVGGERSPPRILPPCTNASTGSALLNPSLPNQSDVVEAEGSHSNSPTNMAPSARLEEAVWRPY
Target sequence (Q13951 whole entry, looked up): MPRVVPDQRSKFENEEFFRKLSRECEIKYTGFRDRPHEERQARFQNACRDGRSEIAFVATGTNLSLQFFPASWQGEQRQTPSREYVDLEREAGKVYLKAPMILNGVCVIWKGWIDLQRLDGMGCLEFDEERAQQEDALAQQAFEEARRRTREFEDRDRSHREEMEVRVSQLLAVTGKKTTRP
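Inhibition was taken as any reduction in AlphaScreen signal from the CBF-beta–RUNX1 pair (His and biotin tags, 30 nM each), measured after compound (15 min) and bead (90 min) incubations at room temperature.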
The depositor's hits bear a star; ? = inconclusive; . = not tested or not shown. Unless noted, calls come from the whole dose curve.

SMILES	MBNL1-CUG inh	ClpP mod	Rango dissoc inh	Rango-impB inh	CBFb RUNX1 block
CCOC(=O)C1CCCN(c2nc3c(S(=O)(=O)c4ccc(Br)cc4)nnn3c3ccsc23)C1 (stereo unspecified)	.	11µM*	.	.	.
CC1(C)c2[nH]c3ccccc3c2C[C@@H]2C(=O)N(Cc3ccccc3Cl)C(=O)N21	.	.	12µM*	?	.
COc1cccc(C(=O)Nc2nc(-c3ccc(S(=O)(=O)N4CCOCC4)cc3)cs2)c1	70%	?	17%	0%	-2%
CCOC(=O)c1cnc(-n2nc(C)cc2C)nc1NC	-4%	32µM*	-6%	-4%	-5%
COc1ccc(-c2cc(C(F)(F)F)n3nc(C(=O)NCCCn4ccnc4)cc3n2)cc1	?	28µM*	?	?	-15%
COC(=O)C1C(=O)c2c([nH]c(C(=O)OCCOC(C)C)c2C)CC1C (stereo unspecified)	-8%	32µM*	6%	6%	-1%
COc1ccc(-c2nc3c(c(=O)[nH]c(=O)n3Cc3ccccc3)n2Cc2ccccc2)cc1	5%	28µM*	3%	-2%	-5%
CCc1ccc(OCCNC(=O)c2ccccc2SCc2ccccc2)cc1	5%	28µM*	16%	-3%	26%
CCCn1c(C)nc2c(N(C)CCN(C)C)nc(C)nc21	.	.	.	.	6%
O=[N+]([O-])c1ccc2c(c1)S(=O)(=O)C=C2	.	.	.	.	10%
CCOC(=O)c1c(NC(=O)c2nc(SC)ncc2Cl)sc(C)c1C	.	-1%	.	.	.
O=C(Nc1cccc(-c2nnc(-c3ccco3)o2)c1)C(c1ccccc1)c1ccccc1	-2%	11µM*	-4%	-1%	-5%
COc1cccc2cc(NC(=O)C3CCCCC3)c(=O)oc12	13%	35µM*	17%	-5%	2%
CCC(=O)O[C@H]1C(O[C@@H]2C(C)[C@H](O[C@H]3C[C@@](C)(OC)C(O)C(C)O3)C(C)C(=O)OC(CC)[C@@](C)(O)C(O)[C@H](C)C(=O)C(C)C[C@]2(C)O)OC(C)CC1N(C)C (stereo partly specified)	.	.	.	.	9%
CCOC(=O)c1c(NC(=O)COC(=O)CCOc2ccccc2C)sc(C(=O)NC)c1C	.	20µM*	2%	6%	.
CCOc1ccc(S(=O)(=O)NCC2CCCO2)c2cccnc12 (stereo unspecified)	-7%	40µM*	-19%	-3%	-2%
COc1ccc2[nH]c(=O)c(CN(Cc3ccco3)Cc3nnnn3Cc3ccccc3)cc2c1	?	25µM*	?	?	2%
COc1cc2c(OC(C)=O)c3c(c(-c4ccc5c(c4)OCO5)c2cc1OC)C(=O)OC3	5%	?	16µM*	?	2%
COc1ccc2oc(-c3ccco3)cc(=O)c2c1	?	4%	12%	0%	17%
COc1ccc(-c2cc(C(=O)NCCN3CCOCC3)c3ccccc3n2)cc1	30%	35µM*	6%	0%	6%
Cc1ccc(C)c(N2CCN(CCCNC(=O)c3ccc4nc(CCc5ccccc5)oc4c3)CC2)c1	.	-1%	.	.	.
Oc1ccc(C[C@H]2CN([C@@H](Cc3cccc(O)c3)CN3CCC[C@@H]3CN3C(=S)NC[C@@H]3Cc3ccccc3)C(=S)N2CC2CCCCC2)cc1	.	0%	.	.	.
Clc1ccc2nc(Nc3ccccc3Cl)nc(-c3ccccc3)c2c1	.	-4%	.	.	.
COC(=O)CCCC[C@@H]1O[C@H](CCc2ccccc2)Cc2[nH][nH]c(=O)c21	.	3%	.	.	.
O=S(=O)(c1ccccc1Cl)N1CCN(c2nc(-c3cccs3)nc3ccccc23)CC1	.	4%	.	.	.
SMILES	MBNL1-CUG inh	ClpP mod	Rango dissoc inh	Rango-impB inh	CBFb RUNX1 block
CC(=O)/C(=N/Nc1ccc(Br)cc1)Sc1cccc2cccnc12	-5%	-2%	-1%	-3%	-1%
CCC1CCCCN1CCCNC(=O)c1ccc2c(c1)N(Cc1cccc(C)c1)C(=O)c1ccccc1S2(=O)=O (stereo unspecified)	.	2%	.	.	.
COc1cc(Cl)c(C)cc1NC(=O)CCc1c(C)nc2c3cccnc3nn2c1C	.	25µM*	.	.	.
CSc1ccc(CNCCCSc2ncccn2)cc1	-8%	8.9µM*	1%	3%	.
COC(=O)CSc1nc2sc3c(c2c(=O)n1-c1ccccc1)CCN(C)C3	?	18µM*	-28%	?	-27%
CCn1c(C(=O)NCc2ccccc2Br)cc2oc3ccccc3c21	.	22µM*	.	.	.
COc1cc2ccccc2cc1C(=O)OCC(=O)N1CCOCC1	19%	?	4%	2%	-5%
CCCOC(=O)C1=C(C)NC2=C(C(=O)CC(C)(C)C2)C1c1ccc(N(C)C)cc1 (stereo unspecified)	-5%	-5%	-1%	7%	-10%
Cc1ccc2nc(-c3ccc(C)o3)c(Nc3ccccc3)n2c1	.	4%	.	.	.
CCOc1cc2c(C#N)c(N3CCCCC3)nc(N)c2c(N)n1	?	25µM*	-18%	?	-3%
O=C(Cn1c(=O)nc(-c2ccccc2)c2cc(Cl)ccc21)NCCc1ccccc1	.	0%	.	.	.
CCOC(=O)c1c(C)oc2nc(C)nc(N3CCN(c4ccc(C(C)=O)cc4)CC3)c12	.	-2%	.	.	.
Cc1ccc2nc(-c3ccc(NC(=O)COC(=O)c4ccc([N+](=O)[O-])o4)cc3)sc2c1	2%	28µM*	2%	-1%	-1%
COC(=O)Nc1ccc(S(=O)(=O)N2CCC(C(=O)N(C)C3CCCCC3)CC2)cc1	3%	13µM*	14%	-2%	-11%
CCOC(=O)c1ccccc1NC(=O)COC(=O)CSCC(=O)Nc1cc(C)on1	.	0%	6%	-3%	.
CCCCC/C=C\C/C=C\C/C=C\C=C\C1CCCC(=O)O1 (stereo unspecified)	.	.	.	.	-7%
CSc1ccc(-c2nc3cccc(C)n3c2Nc2ccc(Cl)cc2)cc1	.	4%	.	.	.
COc1ccc(CC(=O)Oc2ccc(C)cc2C)cc1	-3%	0%	11%	0%	.
CCOc1ccc(N2CC(C(=O)N3CCN(c4ccccn4)CC3)CC2=O)cc1 (stereo unspecified)	.	20µM*	13%	-3%	.
COc1ccc(Cc2nnc(NC(=O)Cc3cccs3)s2)cc1OC	-1%	28µM*	2%	1%	?
c1ccc2c3c([nH]c2c1)-c1[nH]ncc1CC3	-5%	13µM*	9%	?	-8%
Cc1cc2c(c(N)n1)c(=O)oc1ccccc12	-4%	40µM*	15%	0%	5%
COc1cc2c(C#N)c(N3CCc4ccccc4C3)nc(N)c2c(N)n1	10%	28µM*	-29%	?	1%
COc1nc(C)ccc1-c1noc(-c2ccco2)n1	6%	-13%	1%	0%	11%
Cc1cc(NC(=O)c2ccc(-c3ccc(Br)cc3)o2)cc(-c2nc3ncccc3o2)c1O	.	-1%	.	.	.
COc1ccc(-c2cc(C(F)(F)F)nc(SCC(=O)N3CCC(C)CC3)n2)cc1	.	-8%	.	.	.
CC(C)OC(=O)c1c(NC(=O)c2cc3nc(-c4ccccc4)cc(C(F)(F)F)n3n2)sc2c1CCCC2	.	-12%	.	.	.
